# Measurements published in PubChem BioAssay AID2284360 (EPA ToxCast).
# Results filed as inconclusive are left out. Active and inactive are the calls of the source. Rule for the calls: active = hit-call score of the fitted dose curve at least 0.9, where 1 is the maximum; inconclusive = response in the unintended direction; inactive = score below 0.9.
# Assay: ATG_M_19_EcoTox2: Attagene TRANS-FACTORIAL EcoTox-2 HepG2 Assay for M19 Transcription Factor (Internal Marker)
# Protocol: ATG_EcoTox2 is a cell-based, multiplexed assay created by modifying the existing Attagene TRANS-FACTORIAL system to include a panel of nuclear receptors from some or all the following species: human (Homo sapiens), african clawed frog (Xenopus laevis), rainbow trout (Oncorhynchus mykiss), japanese medaka (Oryzias latipes), and zebrafish (Danio rerio). The ECOTOX2-FACTORIAL format uses HepG2, a human liver cell line, with measurements taken at 24 hours after chemical dosing in a 24-well plate. ATG_M_19_EcoTox2 is one of 29 assay components calculated in the ATG_EcoTox2 assay. It is designed to make measurements of mRNA induction, a form of inducible reporter, as detected with fluorescence intensity signals by Reverse transcription polymerase chain reaction (RT-PCR) and Capillary electrophoresis technology.The assay endpoint ATG_M_19_EcoTox2 was analyzed in the positive analysis fitting direction relative to DMSO as the negative control and baseline of activity. Using a type of inducible reporter, measures of mRNA for gain-of-signal activity can be used to understand the background control at the transcription factor-level as they relate to the gene. Furthermore, this assay endpoint can be referred to as a secondary readout, because this assay has produced multiple assay endpoints where this one serves a background control function. To generalize the intended target to other relatable targets, this assay endpoint is annotated to the background measurement intended target family, where the subfamily is internal marker.
# Human liver HepG2 cells are transiently transfected with multiple reporter transcription units (MRTUs) in 6-well plates using FuGene 6 reagent (Roche; 3 ml FuGene/1 mg DNA). The MRTU constructs are regulated by a cis-regulating element (promoter). Each RTU expresses a GAL4-UAS that regulates the transcription of a nearby target reporter gene sequence. A major difference between the CIS and TRANS system is that in CIS activities of endogenous TFs are measured, whereas the TRANS assay evaluates changes in activities of exogenous, chimeric NR-Gal4 proteins. […] At the end of 24 hour incubation, total RNA was isolated using TriZol reagent (Invitrogen). The isolated RNA is then reverse-transcribed using oligo(dT) primer and Mo-MLV reverse transcriptase (Invitrogen) with DNAse I (Ambion) treatment for 30 min. The one-tenth of the produced cDNA was amplified by PCR using Taq DNA polymerase (Invitrogen) and two reporter sequence-specific primers. […] The fragments were purified using Qiaquick PCR columns (Qiagen), analyzed on an ABI 3130xL genetic analyzer (Applied Biosystems) with peak positions identified by using a set of X-rhodamine (ROX)-labeled MapMarker1000 molecular weight standards (BioVentures). […]
row,SMILES,outcome
1,CC(C)(Oc1ccc(Cl)cc1)C(=O)O,inactive
2,CC(C)(Oc1ccc(CCNC(=O)c2ccc(Cl)cc2)cc1)C(=O)O,inactive
3,C[C@@H]1C[C@H]2[C@@H]3CCC4=CC(=O)C=C[C@]4(C)[C@@]3(F)[C@@H](O)C[C@]2(C)[C@@]1(O)C(=O)COP(=O)(O)O,inactive
4,Cc1ccc(C)c(OCCCC(C)(C)C(=O)O)c1,inactive
